Compound activity from PubChem.
In the library only some 0.9% were active in any assay of this set; here they are far more common.
UGM FP inh: Mtb UDP-galactopyranose mutase inhibition | inhibition, % at 10 µM | 320,000 tested, 0.06% active | purified UGM, fluorescence polarization probe displacement; in the data active = inhibition above about 10%, passing the limit was not always enough
Target sequence (P9WIQ1 whole entry, looked up): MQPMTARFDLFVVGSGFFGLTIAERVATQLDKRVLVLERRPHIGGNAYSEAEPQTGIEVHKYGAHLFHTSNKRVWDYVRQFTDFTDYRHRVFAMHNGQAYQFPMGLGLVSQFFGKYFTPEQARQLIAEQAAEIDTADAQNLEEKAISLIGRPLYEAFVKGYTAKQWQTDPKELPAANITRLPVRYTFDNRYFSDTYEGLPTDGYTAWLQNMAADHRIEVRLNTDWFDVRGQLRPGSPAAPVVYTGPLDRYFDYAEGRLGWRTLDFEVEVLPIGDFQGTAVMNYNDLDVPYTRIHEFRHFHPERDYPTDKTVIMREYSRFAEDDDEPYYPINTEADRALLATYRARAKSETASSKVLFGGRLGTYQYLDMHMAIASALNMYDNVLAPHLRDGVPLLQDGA
TcdB GH inh: blocks C. difficile toxin B glycohydrolase activity | P18177 | AID 652162 | TcdB glycohydrolase enzymatic assay, plate reader | 350,000 tested, 0.24% active | inhibition, % at 9.99 µM; in the data active = inhibition above about 10%
Mtb BioA inh: blocks M. tuberculosis BioA enzyme activity. inhibition, % at 9.99 µM. 360,000 tested, 0.096% active. purified M. tuberculosis BioA enzyme, plate reader; in the data active = inhibition above about 40%
RecA intein inh: inhibitors of M. tuberculosis RecA intein splicing | P9WHJ3 | inhibition, % (no concentration beside the values) | 290,000 tested, 0.75% active | cell-free RecA intein splicing, fluorescence | AID 2221; in the data active = inhibition above about 30%
Rv3671c inh: Rv3671c (M. tuberculosis) protease inhibition; P9WHR9; inhibition, % at 5.96 µM; 320,000 tested, 0.048% active; in the data active = inhibition above about 38%;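 note: extracellular domain of Rv3671c used as enzyme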
FadD28 binding: blocks FadD28 binding to the bisubstrate probe; AID 588549; inhibition, % at 12.5 µM; 360,000 tested, 0.22% active; fluorescence polarization; in the data active = inhibition above about 8.5%, passing the limit was not always enough
GFP chromophore: counter-screen GFP chromophore formation inhibition; shares compounds with RecA intein inh; 2,100 tested, 83% active; EC50, µM; cell-free GFP chromophore formation, fluorescence; AID 434968; call rule not given here
Of the large screens only hits and unclear results are named; the others gave an inactive call (follow-up assays come after a bar, where shown).

COc1ccc2c3c(n(C)c2c1)[C@H](CO)N(C(=O)CC1CC1)CC31CCN(C(=O)CC2CC2)CC1	none (no result: UGM FP inh, Mtb BioA inh, RecA intein inh, Rv3671c inh, FadD28 binding)
CC(C)(C)C(=O)Nc1ccc(N=Nc2ccccc2)cc1	RecA intein inh 35.2 | GFP chromophore 8.74
Cc1ccc(-c2[nH]nc3c2C(c2ccsc2)C(C#N)=C(N)O3)cc1 (stereo not given)	RecA intein inh 65.2 | GFP chromophore 1.82
O=S(=O)(Nc1c(O)ccc2ccccc12)c1cccc2ccccc12	RecA intein inh 84.3 (no result: TcdB GH inh) | GFP chromophore 4.26
CC1=NN(c2ccc(S(=O)(=O)O)cc2Cl)C(=O)C1	RecA intein inh 82 (no result: Mtb BioA inh) | GFP chromophore 30
O=C(NCc1ccc2c(c1)OCO2)c1ccccc1Cl	none
Cc1[nH]nc2c1C(c1ccc3c(c1)OCO3)C(C#N)=C(N)O2 (stereo not given)	RecA intein inh 66.5 (no result: TcdB GH inh) | GFP chromophore 38.6
CC(=O)N1CCN(S(=O)(=O)c2cccc(C(=O)NNC(=O)Cn3ccc(C(F)(F)F)n3)c2)CC1	none (no result: Mtb BioA inh)
CCn1c2ccccc2c2cc(C3C(C#N)=C(N)Oc4n[nH]c(COC)c43)ccc21 (stereo not given)	RecA intein inh 77 (no result: TcdB GH inh) | GFP chromophore 10
Cc1ccc(-c2csc(NC(=O)c3cccc(C)c3)c2C(=O)O)cc1	none
COc1cc(/C=N/NC(=O)c2ccc(F)cc2)ccc1OC(=O)c1ccco1	RecA intein inh 30.5 (no result: Mtb BioA inh) | GFP chromophore inactive
COc1cc(NCCCC(C)N)c2ncccc2c1 (stereo not given)	RecA intein inh 88, FadD28 binding 8.7 (no result: UGM FP inh, TcdB GH inh, Rv3671c inh) | GFP chromophore 10
O=C(c1ccc(Cl)cc1)c1ccccc1C(=O)N1CCOCC1	none (no result: Mtb BioA inh)
CCC(CNc1cc(OC)cc2cccnc12)NC1CCCCC1 (stereo not given)	RecA intein inh 67 (no result: Mtb BioA inh) | GFP chromophore 25
N#CC1=C(N)Oc2n[nH]c(-c3ccncc3)c2C1c1ccsc1 (stereo not given)	RecA intein inh 53.8 (no result: TcdB GH inh, Mtb BioA inh) | GFP chromophore 38.4
COc1ccc(C(O)(C(C)C)C(CN2CCOCC2)c2ccc(Cl)cc2)cc1 (stereo not given)	none
CCc1ccc(S(=O)(=O)Nc2cc(SCC(=O)O)c(O)c3ccccc23)cc1	RecA intein inh 94 (no result: Mtb BioA inh) | GFP chromophore 0.7
C[C@H]1CCCCO[C@H](CN(C)Cc2ccc(C(=O)O)cc2)[C@@H](C)CN([C@@H](C)CO)C(=O)c2cc(NS(=O)(=O)c3cccs3)ccc2O1	none (no result: UGM FP inh, RecA intein inh, Rv3671c inh, FadD28 binding)
CC(C)Nc1ccc(Nc2ccccc2)cc1	RecA intein inh 36 | GFP chromophore inactive
O=C1C(=O)c2ccccc2C([O-])=C1[n+]1ccccc1	RecA intein inh 84.4 | GFP chromophore 6.86
CC(C)(C)c1c(Cl)c(O)c(-c2ccccc2)c(=O)n1-c1ccccc1	RecA intein inh 30.8 (no result: UGM FP inh, Mtb BioA inh, Rv3671c inh) | GFP chromophore inactive
C/C(=N\NC(=O)Cc1cc(=O)[nH][nH]1)c1cccc([N+](=O)[O-])c1	RecA intein inh 88 (no result: Mtb BioA inh) | GFP chromophore 8.8
O=C(NCc1ccccc1F)[C@@H]1[C@@H](CO)[C@@H]2Cn3c(cccc3=O)[C@@H]2N1C(=O)CC1CC1	none (no result: UGM FP inh, RecA intein inh, Rv3671c inh, FadD28 binding)
O=[N+]([O-])c1ccc2nc(-c3ccncc3)[nH]c2c1	none (no result: Mtb BioA inh)
CC1=NN(c2ccccc2)C(=O)C1/C=C1\C(=O)NC(=O)N(c2ccc(C)c(C)c2)C1=O (stereo not given)	RecA intein inh 41 (no result: TcdB GH inh) | GFP chromophore 16
OC(CNCCC1C=Nc2ccccc21)Cn1c2ccc(Cl)cc2c2cc(Cl)ccc21 (stereo not given)	RecA intein inh 47.7 (no result: TcdB GH inh) | GFP chromophore 36.6
Cc1noc(C)c1COC(=O)Cc1ccc(Br)cc1	none (no result: Mtb BioA inh) | GFP chromophore inactive
C[C@H]1CN([C@@H](C)CO)C(=O)c2cccc(NC(=O)Nc3ccc(C(F)(F)F)cc3)c2O[C@H]1CN(C)C(=O)Nc1ccc(F)cc1	none (no result: UGM FP inh, RecA intein inh, Rv3671c inh, FadD28 binding)
COC(=O)c1ccccc1NC1=C/C(=N\S(=O)(=O)c2cccs2)c2ccccc2C1=O	RecA intein inh 81 | GFP chromophore 0.1
CCNC(=O)[C@H]1[C@H](CO)[C@H]2Cn3c(ccc(-c4ccccc4F)c3=O)[C@H]2N1CC	none (no result: UGM FP inh, RecA intein inh, Rv3671c inh, FadD28 binding)
Cc1ccc2c(c1)-c1c(cnn1CC(=O)N(Cc1ccco1)C1CCCCC1)CO2	none
O=C(C[C@H]1CC[C@H]2[C@@H](COC[C@H](O)CN2C(=O)Nc2ccc(Cl)c(Cl)c2)O1)NCc1ccccc1	none (no result: UGM FP inh, RecA intein inh, Rv3671c inh, FadD28 binding)
O=C(O)COc1ccccc1/C=N/Nc1ccc(S(=O)(=O)Nc2ccc(Cl)cc2)cc1[N+](=O)[O-]	none (no result: Mtb BioA inh)
Cc1ccc(S(=O)(=O)Nc2c(O)ccc3ccccc23)cc1	RecA intein inh 76.3 (no result: TcdB GH inh) | GFP chromophore 3.06
CC(C)c1nnc(NC(=O)CS(=O)(=O)Cc2ccccc2)s1	none (no result: Mtb BioA inh)
CN1CCc2cc3c(c4c2C1Cc1ccccc1-4)OCO3 (stereo not given)	RecA intein inh 55 | GFP chromophore 0.87
CCN(CC)c1ccc(/C=C2/C(=O)ON=C2C)cc1	none (no result: Mtb BioA inh, RecA intein inh)
N#CC1=C(N)Oc2n[nH]c(-c3ccccc3)c2C1c1ccsc1 (stereo not given)	RecA intein inh 86.5 (no result: TcdB GH inh, Mtb BioA inh) | GFP chromophore 30.9
COc1ccc(NS(=O)(=O)c2cc([N+](=O)[O-])ccc2NN=Cc2ccccc2OCC(=O)O)cc1	none (no result: RecA intein inh)
COc1ccc(NC(=O)Nc2cccc3c2O[C@H](CN(C)C(=O)Nc2ccc4c(c2)OCO4)[C@H](C)CN([C@@H](C)CO)C3=O)cc1	none (no result: UGM FP inh, RecA intein inh, Rv3671c inh, FadD28 binding)
Cc1ccc(-c2onc3ccc(C(=O)/C=C/N(C)C)cc23)cc1	none
C[C@H](CO)N1C[C@H](C)[C@@H](CN(C)Cc2ccc(F)cc2)Oc2ncc(-c3ccccc3F)cc2C1=O	none (no result: UGM FP inh, RecA intein inh, Rv3671c inh, FadD28 binding)
CCOc1ccc(S(=O)(=O)Nc2cc(SCC(=O)O)c(O)c3ccccc23)cc1	RecA intein inh 96 (no result: Rv3671c inh) | GFP chromophore 8.9
COc1ccc(C(=O)Nc2ccc(O)c3ccccc23)cc1	RecA intein inh 98 | GFP chromophore 0.22
Cc1noc(C)c1S(=O)(=O)N(C)C[C@H]1OCCCC[C@H](C)Oc2ccc(NS(=O)(=O)c3ccc(F)cc3)cc2C(=O)N([C@H](C)CO)C[C@@H]1C	none (no result: UGM FP inh, TcdB GH inh, RecA intein inh, Rv3671c inh, FadD28 binding)
COc1ccc(-c2cc(CNC(C)=O)on2)cc1	none (no result: TcdB GH inh)
Cc1ccc(NC(=O)C(CC(C)C)NC(N)=O)cc1 (stereo not given)	RecA intein inh 33 (no result: Mtb BioA inh) | GFP chromophore inactive
C/C(=N/NC(=O)Cc1cc(=O)[nH][nH]1)c1ccc([N+](=O)[O-])cc1	RecA intein inh 84 (no result: TcdB GH inh, Mtb BioA inh) | GFP chromophore 7.4
COc1ccc(/C=C2\SC(=S)N(CCCC(=O)Nc3ccc(O)cc3)C2=O)cc1	RecA intein inh 40.1 | GFP chromophore inactive
O=C(NCc1ccc2c(c1)OCO2)c1nc(S(=O)(=O)Cc2ccccc2F)ncc1Cl	RecA intein inh 37 | GFP chromophore 8.9
O=C(NCc1ccco1)c1sc(=S)n2c1[nH]c(=O)c1ccccc12	FadD28 binding inconclusive (no result: TcdB GH inh)
COc1cc(NCCCCC(C)N)c2nccc(C)c2c1 (stereo not given)	none (no result: UGM FP inh, RecA intein inh, Rv3671c inh)
CC(C)c1nnc(NC(=O)c2nc(S(=O)(=O)Cc3ccc(F)cc3)ncc2Cl)s1	RecA intein inh 82.3 | GFP chromophore 16.2
